Results: the supplement of paper PMC10646978
± gives the standard deviation.

Experiments:
Details in all cases: modulator concentration 10 µM
[1] = system: RAW-Dual (murine macrophage reporter line); experiment: NF-kB reporter (SEAP) activity fold change vs agonist alone; higher = enhanced NF-kB activity
Procedure, shortened: (§1)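 Overnight stimulation with a PRR agonist followed pre-incubation for 1 hour at 37 °C with compound at 10 μM final. This was done in RAW-Dual murine macrophage reporter cells seeded at 50 000 per well in 384-well plates. NF-κB (SEAP, QUANTI-Blue absorbance at 620 nm) and IRF (Lucia luciferase, QUANTI-Luc luminescence) were read from the supernatant. Each reporter's fold change relative to the mean agonist-only control on the same plate was averaged over replicate plates.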

[2] = system: RAW-Dual (murine macrophage reporter line); experiment: IRF reporter (Lucia luciferase) activity fold change vs agonist alone; higher = enhanced IRF activity
Procedure, shortened: as §1

[3] = system: RAW-Dual (murine macrophage reporter line); experiment: viability score (confluency relative to resting cells, overnight) (fraction); higher = more viable, active = viable (0.7 or more)
Procedure, shortened: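 RAW-Dual macrophages in 384-well plates were incubated overnight with compound, final concentration 10 μM. Confluency images from IncuCyte were processed in IncuCyte software into two masks covering all imaged wells. The viability score is each well's confluency relative to resting cells, and a compound met the cutoff when both masks exceeded 70% of resting cells.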

[4] = agonist: CpG ODN 1826 0.5 ug/mL

SMILES	NF-kB reporter [1, 4]	NF-kB reporter ([1]; agonist: LPS 0.1 ug/mL)	NF-kB reporter ([1]; agonist: MPLA […])	IRF reporter ([2]; agonist: 3'3'-cGAMP 10 ug/mL)	IRF reporter ([2]; agonist: LPS 0.1 ug/mL)	IRF reporter ([2]; agonist: MPLA […])	viability score [3]
CC12CC3CC(C)(C1)CC(N)(C3)C2 [Prestw-978]	0.916 ± 0.073	0.95 ± 0.092	0.996 ± 0.095	1.26 ± 0.045	0.925 ± 0.078	0.844 ± 0.17	0.979 (active)
CCCCC1=NC2(CCCC2)C(=O)N1Cc1ccc(-c2ccccc2-c2nnn[nH]2)cc1 [Prestw-1736]	1.21 ± 0.29	0.96 ± 0.057	0.952 ± 0.087	0.943 ± 0.034	1.22 ± 0.19	1.06 ± 0.18	1 (active)
Cc1cc(C)nc(NC#N)n1	0.919 ± 0.072	0.966 ± 0.11	0.971 ± 0.061	0.776 ± 0.1	1.02 ± 0.13	1.18 ± 0.2	0.998 (active)
O=C(NCCN1CCOCC1)c1ccc(F)cc1	1.11 ± 0.1	0.995 ± 0.094	1.01 ± 0.039	1.05 ± 0.17	1.03 ± 0.053	1 ± 0.12	0.986 (active)
CCS(=O)(=O)N1N=C(c2ccc(NS(C)(=O)=O)cc2)CC1c1ccccc1 (configuration not stated)	0.947 ± 0.073	0.998 ± 0.078	1.12 ± 0.12	0.963 ± 0.034	1.29 ± 0.15	1.4 ± 0.23	1.02 (active)
O=C1CCC(N2C(=O)c3ccccc3C2=O)C(=O)N1 (configuration not stated)	1.13 ± 0.088	1.03 ± 0.16	1.04 ± 0.12	1.11 ± 0.25	0.897 ± 0.054	0.863 ± 0.067	0.999 (active)
CCOc1ccccc1OCCCCOc1cccc(C)c1	0.871 ± 0.064	0.936 ± 0.071	0.995 ± 0.028	0.996 ± 0.12	0.878 ± 0.13	0.96 ± 0.29	0.998 (active)
Oc1ccc(/C=C/c2cc(O)cc(O)c2)cc1	1.06 ± 0.16	1.23 ± 0.28	1.11 ± 0.084	0.695 ± 0.041	0.845 ± 0.13	0.798 ± 0.12	0.982 (active)
COc1ccc(C=Nc2ccc(OC(C)=O)cc2)cc1	0.738 ± 0.16	1.11 ± 0.16	1.03 ± 0.11	0.588 ± 0.029	1.34 ± 0.13	1.23 ± 0.15	1 (active)
O=C(CCCCCl)NN1c2ccccc2CCc2ccccc21	1.18 ± 0.19	0.984 ± 0.11	1.09 ± 0.084	0.835 ± 0.022	1.18 ± 0.14	1.25 ± 0.29	1.01 (active)
O=[N+]([O-])c1cc(C(O)(C(F)(F)F)C(F)(F)F)cc([N+](=O)[O-])c1Cl	1.07 ± 0.085	1.03 ± 0.072	0.972 ± 0.091	0.706 ± 0.029	1.22 ± 0.17	0.97 ± 0.085	0.996 (active)
CCC1(O)C(=O)OCc2c1cc1n(c2=O)Cc2cc3cc(O)ccc3nc2-1 (configuration not stated)	2.02 ± 0.62	1.28 ± 0.11	2.19 ± 0.4	2.67 ± 0.16	2.12 ± 0.24	1.89 ± 0.32	0.851 (active)
COC(CNC(=O)c1cc2ccccc2[nH]1)c1ccc(Cl)s1 (configuration not stated)	0.989 ± 0.23	1.06 ± 0.081	1.12 ± 0.11	0.917 ± 0.045	1.26 ± 0.14	1.48 ± 0.19	0.882 (active)
CC(=O)CCc1oc2ccc([N+](=O)[O-])cc2c1-c1ccc(C)o1	1.04 ± 0.12	0.837 ± 0.065	0.825 ± 0.084	0.817 ± 0.048	0.849 ± 0.12	0.713 ± 0.17	0.973 (active)
CNCCC(Oc1ccc(C(F)(F)F)cc1)c1ccccc1.Cl (configuration not stated)	0.766 ± 0.072	0.848 ± 0.087	1.33 ± 0.19	1.04 ± 0.13	0.972 ± 0.056	0.9 ± 0.19	0.379 (inactive)
NC(=O)c1cc(NC(=O)c2ccc(Cl)c(Cl)c2)cc(C(N)=O)c1	1.15 ± 0.073	1.04 ± 0.13	1.01 ± 0.048	0.88 ± 0.032	0.943 ± 0.048	0.964 ± 0.096	0.997 (active)
COc1ccc(OCCSc2nc3ccccc3n2CCO)cc1	1.01 ± 0.094	1.09 ± 0.12	1.09 ± 0.031	1.35 ± 0.55	1 ± 0.063	1.05 ± 0.14	0.992 (active)
Cc1cc(C)c(S(=O)(=O)N2CCN(C(=O)N(C)C)CC2)c(C)c1	1.83 ± 0.4	1.21 ± 0.24	2.12 ± 0.63	0.505 ± 0.32	0.802 ± 0.48	0.738 ± 0.31	0.564 (inactive)

SMILES	NF-kB reporter [1, 4]	NF-kB reporter ([1]; agonist: LPS 0.1 ug/mL)	NF-kB reporter ([1]; agonist: MPLA […])	IRF reporter ([2]; agonist: 3'3'-cGAMP 10 ug/mL)	IRF reporter ([2]; agonist: LPS 0.1 ug/mL)	IRF reporter ([2]; agonist: MPLA […])	viability score [3]
CC(=O)N[C@@H](CS)C(=O)O	1.1 ± 0.082	1.05 ± 0.096	1.04 ± 0.052	0.931 ± 0.065	0.982 ± 0.076	1.04 ± 0.087	0.995 (active)
CCOC(=O)C1=C(C)NC(C)=C(C(=O)OC)C1c1ccc([N+](=O)[O-])cc1 (configuration not stated)	0.97 ± 0.24	1.01 ± 0.12	1.13 ± 0.23	1.16 ± 0.049	1.01 ± 0.21	1.09 ± 0.21	0.985 (active)
COc1cc(C)n(CCNC(=O)c2ccccc2C(F)(F)F)c(=O)c1	0.904 ± 0.039	0.933 ± 0.076	1.12 ± 0.06	1.03 ± 0.055	1.34 ± 0.28	1.51 ± 0.4	0.941 (active)
CCN(CC)CCOC(=O)C(c1ccccc1)c1ccccc1 [Prestw-75]	0.712 ± 0.11	1.14 ± 0.14	1.91 ± 0.9	1.2 ± 0.038	0.922 ± 0.09	1.09 ± 0.12	0.91 (active)
Cl.O=S(=O)(c1cccc2cnccc12)N1CCCNCC1	0.76 ± 0.1	1.01 ± 0.27	1.06 ± 0.06	0.825 ± 0.033	0.85 ± 0.15	0.558 ± 0.083	0.992 (active)
CN(C)c1nc(CNC(=O)CSc2nc3ccccc3o2)nc(N(C)C)n1	1.01 ± 0.07	1.13 ± 0.12	1.01 ± 0.067	0.959 ± 0.048	1.05 ± 0.063	1 ± 0.078	0.979 (active)
Cc1nc2c(ccc3ccccc32)c(O)c1CN1CCCC1	0.283 ± 0.029	0.968 ± 0.076	0.95 ± 0.044	0.882 ± 0.073	1.06 ± 0.11	0.808 ± 0.17	1 (active)
O=C(CSc1nc(-c2ccccc2)c(-c2ccccc2)[nH]1)N1CCOCC1	1.05 ± 0.32	1.08 ± 0.16	1.05 ± 0.1	0.897 ± 0.032	1.28 ± 0.17	1.32 ± 0.17	0.996 (active)
C#CC1(O)CCC2C3CCC4=Cc5oncc5CC4(C)C3CCC21C (configuration not stated)	1.26 ± 0.31	1.27 ± 0.094	1.2 ± 0.082	0.787 ± 0.046	1.35 ± 0.2	1.56 ± 0.15	0.958 (active)
CC(=O)Nc1ccc(S(=O)(=O)N2CCCc3ccccc32)cc1	1.15 ± 0.092	0.888 ± 0.081	1.09 ± 0.1	1.13 ± 0.043	1.27 ± 0.24	1.54 ± 0.32	0.984 (active)
COC(=O)C1=C(C)NC(=O)CC1c1cc([N+](=O)[O-])ccc1Cl (configuration not stated)	0.933 ± 0.055	0.986 ± 0.11	0.955 ± 0.058	0.966 ± 0.032	1.16 ± 0.099	0.994 ± 0.24	0.988 (active)
O=C(O)c1cc([N+](=O)[O-])c(Nc2cccc3ccccc23)c([N+](=O)[O-])c1	0.879 ± 0.05	1.05 ± 0.068	0.888 ± 0.074	0.965 ± 0.057	1.31 ± 0.12	1.13 ± 0.22	1.01 (active)
O=C(O)c1cc2ccccc2[nH]1	1.02 ± 0.087	0.963 ± 0.08	1.02 ± 0.024	1.02 ± 0.071	0.975 ± 0.14	0.889 ± 0.23	1 (active)
CC(C)C1=NN2C(=N)C(=Cc3ccc(-c4ccccc4[N+](=O)[O-])o3)C(=O)N=C2S1	0.927 ± 0.078	0.953 ± 0.065	0.944 ± 0.066	0.89 ± 0.043	1.48 ± 0.22	1.06 ± 0.22	1.01 (active)
CCOC(=O)C1=C(C)NC(C)=C(C(=O)OC)C1c1ccc(Cl)cc1 (configuration not stated)	0.607 ± 0.14	0.448 ± 0.035	0.563 ± 0.062	1 ± 0.057	1.01 ± 0.1	1.26 ± 0.21	0.598 (inactive)
CCCCNCCCCOc1ccc(C)cc1C(C)(C)C	0.441 ± 0.12	0.167 ± 0.036	1.38 ± 0.048	0.0798 ± 0.034	0.201 ± 0.056	2.6 ± 0.65	0.0697 (inactive)
CC12C=CC(CO)(O1)C1C(=O)NC(=O)C12 (configuration not stated)	1.26 ± 0.1	1.07 ± 0.066	0.838 ± 0.082	0.907 ± 0.047	0.469 ± 0.027	0.32 ± 0.027	0.783 (active)
CCCCN(CCCC)CC(=O)Nc1c2c(nc3ccccc13)CCC2.O=C(O)C(=O)O	0.63 ± 0.035	1.1 ± 0.067	1.15 ± 0.068	1.38 ± 0.053	1.98 ± 0.13	0.98 ± 0.15	0.308 (inactive)
